Here are results for 14 compounds from PubChem BioAssay (EPA / NIEHS).

SMILES strings stand for the structures. Calls of active or inactive are those of the source. Rule for the calls: active = hit-call score of the fitted dose curve at least 0.9, where 1 is the maximum; inactive = score below 0.9.

This assay is described as follows: Tanguay_ZF_120hpf_MUSC: Oregon State University Tanguay Lab 120 Hour Post-fertilization zebrafish Assay for Muscle Malformation (AID 2284401). The procedure:
Tanguay_ZF_120hpf is a whole embryo, multiplexed endpoint assay using zebrafish larvae exposed for 120 hours post fertilization on a 96-well plate.Tanguay_ZF_120hpf_MUSC is one of one assay component(s) measured or calculated from the Tanguay_ZF_120hpf assay. It is designed to make measurements of zebrafish development as detected with brightfield microscopy of developing zebrafish embryos.Data from the assay component Tanguay_ZF_120hpf_MUSC was analyzed into 1 assay endpoints. This assay endpoint, Tanguay_ZF_120hpf_MUSC, was analyzed in the positive analysis fitting direction relative to DMSO as the negative control and baseline of activity. Using a type of morphology reporter, gain-of-signal activity can be used to understand changes in developmentals as they relate to the whole embryo. To generalize the intended target to other relatable targets, this assay endpoint is annotated to the zebrafish development intended target family, where the subfamily is myogensis.
Zebrafish husbandry: Tropical 5D wild-type adult zebrafish were housed in at an approximate density of 1000 per 100 gallon tank at the Sinnhuber Aquatic Research Laboratory, Oregon State University, Corvallis, OR. Each tank was kept at standard laboratory conditions of 28C on a 14-h light/10-h dark photoperiod in fish water consisting of reverse osmosis water supplemented with a commercially available salt (Instant Ocean). Spawning funnels were placed into the tanks the night prior, and embryos were collected and staged. To increase bioavailability, the chorion was enzymatically removed using pronase (63.6mg/ml, >/= 3.5U/mg, Sigma-Aldrich: P5147) at 4 hours post fertilization (hpf) using a custom automated dechorionator.Chemical exposures: Six hpf dechorionated embryos were placed 1 embryo per well in a 96-well plate prefilled with 90 ul of EM using automated embryo placement systems (AEPS). Ten microliters of each row of dilution plate 2 was added to 2 exposure plates. The final DMSO concentration used was 0.64% (vol/vol). Thirty-two embryos were also exposed to 5uM trimethyltin chloride (positive control). Plates were sealed to prevent evaporation and foil covered to reduce light exposure and kept in a 28C incubator. Embryos were statically exposed until 120 hpf. At 24 hpf, embryos were assessed for photomotor response using a custom photomotor response analysis tool (PRAT) and for developmental toxicity endpoints (MO24: mortality at 24 hpf, DP: developmental progression, SM: spontaneous movement, and NC: notochord distortion). At 120 hpf, locomotor activity was measured using Viewpoint Zebralab and assessed for 13 endpoints. Zebrafish acquisition and analysis program (ZAAP), a custom program designed to inventory, acquire, and manage zebrafish data, was used to collect developmental endpoints as either present or absent (i.e., binary responses were recorded). If mortality occurred for an embryo (at either 24 or 120 hpf), the non-mortality endpoints were not measured.
As for `OCC(F)(F)OC(F)(F)C(F)(F)OC(F)(F)C(F)(F)OC(F)(F)F`, the call was inactive.
On the same count and under the same terms, the same measure for `O=C(O)C(F)(OC(F)(F)C(F)(F)C(F)(F)F)C(F)(F)F` (centres undefined): “inactive”; for `O=C(O)C(F)(F)OC(F)(F)C(F)(F)OC(F)(F)F`: “inactive”.
For `C=CC(=O)OCC(F)(F)C(F)F`, the AC50 was 54.6 µM (active).
Regarding `O=S(=O)(F)C(F)(F)C(F)(F)C(F)(F)C(F)(F)C(F)(F)C(F)(F)C(F)(F)C(F)(F)F`, the result was inactive.
Still for that read-out and setting: then `FC(F)(F)C(F)(C(F)(F)F)C(F)(F)C(F)(F)CC1CO1` (centres undefined), with “inactive”; and `O=C(O)C=CC(F)(C(F)(F)F)C(F)(F)F`, with “inactive”; and `O=C(O)C(F)(F)OC(F)(F)C(F)(F)OC(F)(F)C(=O)O`, with “inactive”.
Still for that read-out and setting: the same measure for `O=C(O)C(F)(F)C(F)(F)C(=O)O`: “inactive”.
The same measure, in the same setting: the same measure for `OCC(F)(F)OC(F)(F)C(F)(F)OC(F)(F)CO`: “inactive”.
For the compound `OCC(F)(F)OC(F)(F)C(F)(F)OC(F)(F)C(F)(F)OC(F)(F)CO`, the half-maximal activity concentration (AC50) was 36.7 µM (active).
With `COC(=O)C(F)(F)C(F)(F)OC(F)(C(F)(F)F)C(F)(F)OC(F)=C(F)F` (centres undefined), the compound was called inactive.
Same read-out and setting: then `NC(=O)C(F)(F)C(F)(F)F`, with “inactive”; and `CC(O)C(F)(F)C(F)(F)F` (centres undefined), with “inactive”.

One may read the AC50 as the concentration at which the activity in the assay is half-maximal.
